Source: paper PMC4552634, “A New Set of Chemical Starting Points with Plasmodium falciparum Transmission-Blocking Potential for Antimalarial Drug Discovery” (PLoS ONE, 2015)
Screen size: about 13,000 compounds; about 3,200 (25%) showed an effect of 50% or more. The list shows a part of the results.

test system: P. falciparum stage V gametocytes; design: BacTiter-Glo ATP luminescence viability of purified stage V gametocytes in 384-well plates, per cent inhibition versus DMSO; settings: 48 h, 5 µM; inhibitor

| SMILES | % Inhibition [%] |
| --- | --- |
| O=C(NCc1cccc(C(F)(F)F)c1)C(c1cc2ccccc2o1)N1CCN(C(c2ccccc2)c2ccccc2)CC1 (stereo not drawn) [TCMDC-141008] | 8.041 |
| Cc1cc(N2CCCC2)nc(Nc2ccc(NC(=O)c3ccc4c(c3)OCO4)cc2)n1 [TCMDC-124955] | -35.01 |
| O=C(Cc1cc(=O)oc2cc(O)ccc12)NC1CCC(CN2CCC(c3c[nH]c4ccccc34)CC2)CC1 (stereo not drawn) [TCMDC-139882] | -52.99 |
| COC(=O)C(NC(=O)NC1CCN(c2ccnc(Nc3ccc(F)cc3)n2)C1)c1ccccc1 (stereo not drawn) [TCMDC-133595] | 4.499 |
| Cc1ccccc1Cc1cccc(/N=C(\N)Nc2ccc(Cl)cc2)n1 [TCMDC-138942] | 89.67 |
| Cc1cc(N[C@@H](Cc2ccccc2)C(=O)Nc2ccccc2)nc(NCCc2cccs2)n1 [TCMDC-134814] | 131.2 |
| COc1cc2nc(Nc3ccc(C)cc3)nc(Nc3ccc(C)cc3)c2cc1OC.Cl [TCMDC-138540] | 91.22 |
| CCOc1ccc(C(=O)Nc2cc3c(c(C(F)(F)F)c2)CCNC3)cc1Cl [TCMDC-139751] | 25.29 |
| CCC(CCON1C(N)=NC(N)=NC1(C)C)c1ccc(Cl)c(Cl)c1 (stereo not shown) [TCMDC-131702] | 42.49 |
| CC[C@H](C)CNC(=O)c1cncc(-c2cccc(CN(C)C3CCN(C)CC3)c2)c1 [TCMDC-134225] | 17.67 |
| O=C(C1CCCCC1)N1CCOC(CCN2CCC(c3ccccc3)CC2)(c2ccc(Cl)c(Cl)c2)C1 (stereo not drawn) [TCMDC-135329] | -33.1 |
| O=C(O)c1cc(C(F)(F)F)co1 [TCMDC-124155] | -1.887 |
| Cc1cccc2c(CON3C(N)=NC(N)=NC3(C)C)cccc12 [TCMDC-131325] | 30.52 |
| CCc1ccc(NC(=O)c2ccc(CN3CCCN(CCC(C)C)CC3)cc2)cc1 [TCMDC-136448] | -6.236 |
| Cc1cnc(Nc2ccccc2)nc1N[C@@H](CCCN)C(=O)Nc1ccccc1 [TCMDC-134915] | 85.94 |
| COc1ccc(CCN(C)CCCCc2ccc(NC(=O)c3cccc4c(=O)c5cc(F)ccc5sc34)cc2)cc1OC [TCMDC-131961] | 94.02 |
| COCCNCc1cccc(-c2ccc(CN(C(=O)NC3CCCCC3)C3CCN(Cc4ccccc4)CC3)cc2)c1 [TCMDC-140636] | 84.07 |
| Fc1cc(Cl)ccc1Nc1ccnc2cc(-c3ccc(CNCCN4CCOCC4)o3)ccc12 [TCMDC-138397] | -18.32 |
| CCN(CC)CCNC(=O)c1ccc(Nc2ncc([N+](=O)[O-])c(Nc3ccccc3OC)n2)cc1 [TCMDC-138727] | 73.19 |
| O=S(=O)(NC1=NCCC1)c1cccc(Nc2nc(C(F)(F)F)nc3ccccc23)c1 [TCMDC-124821] | -4.384 |
| O=C(Nc1ccc(OC2CCN(Cc3ccsc3)C2)c(Cl)c1)c1ccsc1 (stereo not shown) [TCMDC-133947] | 1.522 |
| CC(=O)Nc1ccc(C(=O)Nc2cccc(-c3ccc(-c4nc5ccc(F)cc5[nH]4)cc3)c2)cn1 [TCMDC-136826] | -35.51 |

| SMILES | % Inhibition [%] |
| --- | --- |
| CS(=O)(=O)c1ccc(CCNCc2ccc(-c3ccc(CN(C(=O)C4CCCC4)C4CCN(Cc5ccccc5)CC4)cc3)nc2)cc1 [TCMDC-141511] | 48.38 |
| CCCC1N=C(N)N=C(N)N1c1ccc(OC)cc1 (stereo not drawn) [TCMDC-131295] | -30.41 |
| OCCOCCNCc1cccc(C#Cc2cc3ncnc(Nc4ccc(OCc5cccc(F)c5)c(Cl)c4)c3s2)n1 [TCMDC-138843] | -31.63 |
| CC(C)Nc1nc(NC2CCCCC2)nc(N2CCCCCCC2)n1 [TCMDC-139688] | -95.56 |
| COc1ccc(NC(=O)c2ccc(-c3ccc(-c4cccnc4)cc3)c(C)c2)cc1OCCN(C)C [TCMDC-138989] | 38.05 |
| O=C(Nc1ccc(Cl)c(Cl)c1)Nc1ccc(F)c([N+](=O)[O-])c1 [TCMDC-125042] | -17.87 |
| Cc1nc(-c2cccc(Nc3nccc(NCC(O)c4cccc(F)c4)n3)c2)cs1 (stereo not shown) [TCMDC-136571] | -23.01 |
| CC(C)C[C@H](Nc1ccnc(NCC2CCCCC2)n1)C(=O)NCCOc1ccccc1 [TCMDC-134712] | 15.38 |
| Oc1ccc2ccccc2c1CNCCC1CCCCC1 [TCMDC-137605] | -1.678 |
| O=C(/C=C/c1ccc(Cl)c(Cl)c1)NCCCCCN1CCC(c2c[nH]c3cc(O)ccc23)CC1 [TCMDC-139282] | 10.47 |
| CN(CCc1ccccc1)c1ncc(-c2cccc(CNCCC3CCCN3C)c2)cn1 (stereo not shown) [TCMDC-133143] | 92.22 |
| COc1ccc(CCNCC(O)COc2nccc3c(S(=O)(=O)N4CCCNCC4)cccc23)cc1OC (stereo not shown) [TCMDC-132101] | 25.52 |
| Cc1nnc2sc(-c3cccc(NC(=O)c4ccc(N5CCCCC5)c([N+](=O)[O-])c4)c3)nn12 [TCMDC-125211] | 2.608 |
| CC(C)(C)c1nn(-c2ccc(Cl)cc2)c2[nH]c(=O)c(CNCc3ccc4c(c3)OCO4)cc12 [TCMDC-136662] | 74.56 |
| Cc1cc(OCC(=O)Nc2ccc(-c3nc4ccccc4[nH]3)cc2)cc(C)c1Cl [TCMDC-125674] | -10.97 |
| CCCOc1ccc(C=C(CC(=O)O)c2nc3ccccc3s2)cc1OCC [TCMDC-125020] | 4.95 |
| Cc1cccc(OC(C)C(=O)Nc2cc(C(F)(F)F)ccc2N2CCOCC2)c1 (stereo not drawn) [TCMDC-125116] | -67.15 |
| Cc1cc(N2CCCC2)nc(Nc2ccc(NC(=O)C3CCCC3)cc2)n1 [TCMDC-124964] | -12.42 |
| CCNc1cc(C)nc(Nc2ccc(NC(=O)c3ccccc3Br)cc2)n1 [TCMDC-124985] | 22.04 |
| CC1(C)N=C(N)N=C(N)N1c1cccc(Cl)c1 [TCMDC-123960] | 45.27 |
| COc1ccc(-c2ccc(NC(=O)c3ccc(C#N)cc3)c(F)c2)cc1CN(C)CCN(C)C [TCMDC-133366] | 57.41 |
